Shown are actives, neighbours in structure and some others; about 7.3% of the full set was active somewhere.
AmpC inh no detg: AmpC beta-lactamase inhibition without detergent. AmpC nitrocefin hydrolysis, absorbance 480 nm, 0.0001% Triton. P00811. 330,000 compounds, 0.52% hits. Potency, µM (titrated, usually from 57.1 µM), inactives show top-dose activity change, negative = inhibition, usual class: inhibitors. AID 485341;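 also: potency is read from the fitted curve at half-maximal effect; plate controls were no compound for no effect and no enzyme for full effect; nearly all actives have a fitted effect of over 20% in size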
Target sequence (P00811 whole entry, looked up): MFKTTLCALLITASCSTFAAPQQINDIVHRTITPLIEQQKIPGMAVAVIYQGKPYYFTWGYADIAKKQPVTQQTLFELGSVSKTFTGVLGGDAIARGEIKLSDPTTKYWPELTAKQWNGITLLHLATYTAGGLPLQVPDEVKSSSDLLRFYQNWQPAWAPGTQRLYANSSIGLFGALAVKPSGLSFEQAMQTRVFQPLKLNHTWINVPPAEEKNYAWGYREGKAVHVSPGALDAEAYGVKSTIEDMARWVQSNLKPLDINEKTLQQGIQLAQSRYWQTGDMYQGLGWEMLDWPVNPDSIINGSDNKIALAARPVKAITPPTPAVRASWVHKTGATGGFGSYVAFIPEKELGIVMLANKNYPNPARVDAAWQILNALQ
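AmpC (5.3 nM in the dispensed reagent) in 20 mM phosphate pH 7.0 with 0.01% (detergent screen) or 0.0001% Triton X-100 was preincubated with compounds for 15 min at room temperature. Nitrocefin was then added from an 800 uM solution, and hydrolysis was followed at 480 nm.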
AmpC detergent: AmpC beta-lactamase inhibition with detergent present | P00811 | AmpC hydrolysis of nitrocefin, absorbance 480 nm, 0.01% Triton | Potency, µM (doses to about 114 µM), for the others: at the highest dose activity change, negative = inhibition, actives largely listed as inhibitors | 370,000 compounds, 0.041% hits;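 also: potency is read from the fitted curve at half-maximal effect; 0% = no-compound wells and -100% = no-enzyme wells; nearly all actives have a fitted effect of over 25% in size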
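20 mM phosphate pH 7.0 + 0.01% (detergent screen) or 0.0001% Triton X-100; 5.3 nM AmpC reagent; cpd preinc 15 min RT; nitrocefin (800 uM stock) to start; A480 q20 s × 4 min; Activity was normalised to no-enzyme and no-compound control wells.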
HCV inh: inhibitors of hepatitis C virus infection. AID 651820. 340,000 compounds, 3.4% hits. Potency, µM (top dose mostly 41.8 µM), inactives show top-dose activity change, negative = inhibition, usual class: inhibitors. Huh7.5.1 HCVcc-Cre infection, luciferase reporter, 44 h; also: potency is read from the fitted curve at half-maximal effect
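Luciferase read-out (15 sec integration) after a 15 min room-temperature substrate step quantifies HCVcc-Cre infection. Cells, 1,000 per well, had compound added 4 h post-plating, then virus at ~0.5 moi, and were cultured 44 h.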
FMDV antiviral: antivirals against foot and mouth disease virus. FMDV antiviral cell-based qHTS. 410,000 compounds, 1.2% hits. AID 1159524. Potency, µM (series often up to 57.9 µM), for the others: top-dose activity change, negative = inhibition, hits mostly inhibitors; calls by dose curve; tested in HEK293T cells; also: read-out not given here; potency is read from the fitted curve at half-maximal effect; nearly all actives have a fitted effect of over 45% in size
HCMV inh: blocks human cytomegalovirus replication; HFF cells, HCMV-luciferase reporter, 72 h; active compounds read low; activity change, negative = inhibition, % at 57.5 µM; 410,000 compounds, 4.5% hits; in the data active = activity change below about -60%; inconclusive = no clear call, values can overlap the other calls; inactive = above about -39%
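Cell-based, HFFs, 1000 cells/well, 16 h 37C; cpds in DMSO + HCMV-luc, MOI 1 PFU/cell; 72 h 37C; OneGlo luminescence after 5 min RT; norm. to buffer vs Salinomycin 10uM.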
The depositor's hits bear a star; u = inconclusive; x = not tested or not shown; ! = not confirmed by another sample; [ ] = dose if it differs, or a comment. Unless noted, calls follow the shape of the dose curve; as a rule, active = well fitted curve in the direction sought with a large enough effect; inconclusive = small, poorly fitted or top-dose-only effect, or another doubt; inactive = no such curve, though single readings can be large; an effect the other way counts as inactive or inconclusive. Unless noted, % is scaled to controls: 0 for no effect and ±100 for the full control effect.

SMILES	AmpC inh no detg	AmpC detergent	HCV inh	FMDV antiviral	HCMV inh
COc1ccccc1NC(=O)c1nn(C)c(C(=O)Nc2ccccc2OC)c1[N+](=O)[O-]	-6%	u	-23%	-26%	-7
CC12CCC(C(=O)NCc3ccccc3)(OC1=O)C2(C)C (stereo not given)	-18%	u	16%	10%	2
CCC(=O)C1=C(c2ccc(F)cc2)N(C(=O)CC)n2c(nnc2-c2ccc(OC)cc2)S1	x	1%	x	u	5
CC(C)(C)C(=O)NC1=NN(c2c(Cl)cc(Cl)cc2Cl)C(=O)C1	19%	2%	5%	-11%	8
Cc1cccc(CSc2nc3c(c(-c4cccs4)c2C#N)CN(C)CC3)c1	29%	u	u	-16%	-3
Cc1cccc(Nc2nc(N)c([N+](=O)[O-])c(N3CC(C)OC(C)C3)n2)c1 (stereo not given)	-21%	0%	10µM*	3.2µM*	10
NNC(=O)c1[nH]c2ccc([N+](=O)[O-])cc2c1-c1ccccc1	-49%	-7%	u	-13%	-89*
CC(=O)N1CCCc2ccc(NC(=O)c3ccc(C(F)(F)F)cc3)cc21	x	-2%	x	u	-71*
Cn1cc(Cl)c(/C(N)=N/OC(=O)c2ccccc2C(F)(F)F)n1	-16%	-1%	10%	65%	42
COc1ccc(C(=O)Nc2cc3c4c(c2)CC(=O)N4CCC3)cc1	-18%	-6%	2.2µM*	23%	-10
CCN1CCCC1CNC(=O)C1CCN(Cc2nc(-c3cccc(Br)c3)oc2C)CC1 (stereo not given)	75%	1%	2.5µM*	-19%	x
COc1ccccc1OCC(=O)c1[nH]c(C)c(C(C)=O)c1C	-46%	-11%	u	20µM*	-31
C=CCNc1ncnc2c1[nH]c1ccccc12	-25%	-3%	11µM*	u	-9
COc1ccc(C2C(=O)N(C3CCCCC3)CC(=O)N2CCc2ccc(OC)c(OC)c2)cc1 (stereo not given)	x	9%	x	-5%	2
Cc1ccc(-n2c(C)nc3c(cnn3-c3ccccc3C)c2=O)cc1F	x	0%	x	12%	10
O=C(c1cccnc1)N1CC(=O)N2[C@@H](CO)[C@@H](c3ccc(Br)cc3)[C@@H]2C1	x	x	x	x	-12
COc1ccc(CCN2CCCC(CN(C)Cc3cc(OC)ccc3OC)C2)cc1 (stereo not given)	6%	-9%	10µM*	-8%	-9
C[C@H](CO)N1C[C@H](C)[C@H](CN(C)C(=O)c2ccc(N3CCN(C)CC3)cc2)OCc2cnnn2CCCC1=O	x	x	x	-11%	25
Cc1ccc(NC(=O)CCN2C(=O)c3ccccc3Sc3ncccc32)c(Cl)c1	x	-13%	x	-4%	-20
CCOC(=O)c1c(C)[nH]c(C(=O)OCC(=O)N2CCN(S(=O)(=O)c3ccc(C)cc3C)CC2)c1C	75%	1%	14µM*	u	-29
CC1CCN(C(=O)COC(=O)Cn2cnc3ccccc32)CC1	-18%	x	13%	-6%	-67*
Cc1ccc(C)c(Nc2ccc3nonc3c2[N+](=O)[O-])c1	-12%	8%	-4%	-24%	-87*
CN1CCN(c2nc(-c3ccccc3)c3cc(Cl)ccc3n2)CC1	2%	0%	-13%	-2%	10
O=C1NC(Cc2ccc(O)cc2)c2nc3cc(F)c(F)cc3c(=O)n2-c2cc3ccccc3cc21 (stereo not given)	x	x	x	u	-19
Cc1cccc(-c2nc(CN3CCCC(C(=O)NCCc4ccc(Cl)cc4)C3)c(C)o2)c1 (stereo not given)	x	19%	x	-16%	-16
SMILES	AmpC inh no detg	AmpC detergent	HCV inh	FMDV antiviral	HCMV inh
Cc1cc(NC(=O)CCl)on1	-18%	3%	u	u	-68*
O=C1C(Cl)=C(NCc2ccco2)C(=O)c2ccccc21	x	x	8.9µM*	-18%	-86*
Cc1cc(O)cc2c1C1CCC3(C)C(=O)CCC3C1C=C2 (stereo not given)	x	x	-17%	22%	-97*
CC(C)CS(=O)(=O)c1oc(-c2ccc(F)cc2)nc1S(=O)(=O)c1ccccc1	x	-7%	x	25µM*	-100*
COc1ccc(CN2CCN(C(=O)Cn3c(=O)oc4cc(Cl)ccc43)CC2)c(OC)c1OC	76%	-12%	3.5µM*	-26%	u
CC1CCCC(NC(=O)c2ccc3c(c2)NC(=O)CS3)C1C (stereo not given)	-31%	6%	0%	11%	0
O=C(NCCCN1CCOCC1)c1onc(CSc2ccncc2)c1C(=O)NCCCN1CCOCC1	x	x	9%	1%	12
Cc1cc(Cn2nc(C(=O)NCc3cccs3)cc2-c2ccccc2)on1	-21%	-7%	1%	19%	-3
COc1ccc(NS(=O)(=O)c2cccc(C(=O)NC3CCN(Cc4ccccc4)CC3)c2)cc1	-16%	5%	u	-25%	-65*
CC(Oc1ccccc1F)c1nnc(SCC(=O)NCc2ccc3c(c2)OCO3)o1 (stereo not given)	-43%	-1%	-17%	-20%	-8
CCCc1nc2ccc(C)cn2c1Cc1ccccc1C(F)(F)F	x	x	x	-17%	-69*
CCc1ccc(NC(=O)c2ccc(F)c(S(=O)(=O)NC3CCCCCC3)c2)cc1	x	9%	x	6%	-79*
CCCCCCCCCCCCCCCC[n+]1ccccc1	x	x	3.2µM*	16µM*!	-98*
CCn1c(=O)c([N+](=O)[O-])c(NCCCn2ccnc2)c2ccccc21	-12%	1%	5%	-11%	-65*
Cn1nc(C(C)(C)C)cc1C(=O)N1CCCCC1c1cc(C(=O)Nc2cccc(C#N)c2)no1 (stereo not given)	x	x	x	u	-13
Cc1ccc(C)c(N2CCN(c3nc4ccccc4c4nc(-c5cccnc5)nn34)CC2)c1	x	24%	x	-24%	1
COc1ccc(-c2c[n+]3c(n2-c2ccc(C)cc2)CCCCC3)cc1	8%	-5%	u	u	-97*
C=CCn1c(C)cc(C(=O)COc2ccc(N(C)S(=O)(=O)c3ccc(NC(C)=O)cc3)cc2)c1C	4%	x	8.9µM*	u	-21
CCOC(=O)N1CCN(C(=S)NC(=O)c2c(-c3c(Cl)cccc3Cl)noc2C)CC1	-2%	-12%	12%	-12%	-69*
CC(=O)c1ccc(S(=O)(=O)NC2CC(=O)N(c3ccc(C)c(C)c3)C2)cc1 (stereo not given)	u	-21%	-2%	42%	-26
Oc1ccc2c3c1O[C@H]1c4[nH]c5c(c4C[C@@]4(O)[C@@H](C2)N(CC2CC2)CC[C@]314)C[C@]1(O)[C@H]2Cc3ccc(O)c4c3[C@@]1(CCN2CC1CC1)[C@@H]5O4	x	x	x	-19%	x
CCOC(=O)c1ccc(N2C(=O)c3n[nH]c(-c4cccs4)c3C2c2ccc(Cl)cc2Cl)cc1 (stereo not given)	x	3%	x	u	-107*
CC(=O)OCCNc1cc(Sc2nc3ccccc3[nH]2)c2nonc2c1[N+](=O)[O-]	-12%	-7%	u	35µM*	27
